We go through 36 compounds from PubChem BioAssay (NCATS).

Records with an inconclusive call do not appear. A number with no mark means an inactive call. The call rests on the fitted dose curve; in most records, active means well fitted inhibition curve with a large enough effect; inconclusive means small, poorly fitted or top-dose-only effect; inactive means flat fitted curve, though single readings scatter.

In the first assay the test system is ATS95. The assay can be described thus: qHTS profiling for inhibitors of Plasmodium falciparum proliferation (AID 504749).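 Further: 0% = DMSO vehicle and full inhibition = artemisinin control; nearly all actives have a fitted effect of over 60% in size.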 The conditions noted are these: P. falciparum in erythrocytes, SYBR Green DNA, 72 h; series mostly up to 28.7 µM; activity, negative = inhibition: at the top concentration. The method, boiled down: (§1)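 P. falciparum-infected erythrocytes (0.3% parasitemia, 2.5% hematocrit final) were exposed to compounds for 72 h at 37 C in 5% CO2, then lysed with SYBR Green buffer overnight at room temperature; parasite DNA fluorescence was normalized to artemisinin and DMSO controls.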
On to `CNc1c2c(nn1C)CCCC2`, for which the “activity, negative = inhibition” value is 13.1%.
On the same count and under the same terms, the same measure for `NC(=O)CC[C@@H](N)C(=O)O`: 7.57%; for `Cc1c(C(=O)NCCO)[n+](=O)c2ccccc2n1[O-]`: 5.63%.
In the case of `CCCCOC(=O)c1ccc(N)cc1`, the “activity, negative = inhibition” value is 6.6%.
`CCCCCCCC(=O)OCC(O)CO` (configuration not stated): the “activity, negative = inhibition” value was -0.284%.
On to `CCOc1cc(NC(C)=O)ccc1C(=O)OC`, for which the “activity, negative = inhibition” value is 2.86%.
As for `C[C@@H](N)C(=O)O`, the “activity, negative = inhibition” value was 6.14%.
Regarding `CC(N)CCCC(C)(C)O` (configuration not stated), the “activity, negative = inhibition” value is 3.09%.
As for `O=C(O)Cc1ccc(CCNS(=O)(=O)c2ccc(Cl)cc2)cc1`, the “activity, negative = inhibition” value is 8.44%.
The same measure, in the same setting: the same measure for `COC(=O)c1cccnc1`: 0.704%; for `O=C(Cn1ccnc1[N+](=O)[O-])NCCO`: 6.42%; for `Cc1ccc(S(=O)(=O)NC(=O)NC2CCCCC2)cc1`: -2.19%.
Still for that read-out and setting: in the case of `C[N+](C)(C)CC[N+]1(C)Cc2c(Cl)c(Cl)c(Cl)c(Cl)c2C1` it was -0.6%.
The same measure, in the same setting: in the case of `O=C(O)CCC(=O)O` it was -20.5%; in that of `NC(=O)NS(=O)(=O)c1ccc(N)cc1`, 0.793%; in that of `O=C(/C=C/c1ccccc1)OCc1ccccc1`, 12.1%.
For the compound `COc1cc(C(=O)NCCCCCC(=O)O)cc(OC)c1OC`, the “activity, negative = inhibition” value was 8.69%.
As to `O[C@@H]1CO[C@H]2[C@@H]1OC[C@@H]2O`, the “activity, negative = inhibition” value was 9.64%.
Take `O=C(O)c1ccc(OCCCOc2ccc(C(=O)O)cc2)cc1`: the “activity, negative = inhibition” value was -6.88%.
Same read-out and setting: the same measure for `CC(=O)NS(=O)(=O)c1ccc(N)cc1`: 1.89%; for `CC(=O)Nc1ccc(C(=O)O)cc1`: 1.71%; for `CC1CCc2cc(F)cc3c(=O)c(C(=O)O)cn1c23` (configuration not stated): 0.0598%.
`CCc1cccc(CC)c1NC(=O)CN(CC(=O)O)CC(=O)O`: the “activity, negative = inhibition” value was 13.1% [at 12.8 µM].
Consider `O=c1[nH]c(=O)c2ccccc2o1`, for which the “activity, negative = inhibition” value was 1.42%.
With `CN/C(=C\[N+](=O)[O-])NCCSCc1csc(CN(C)C)n1`, the “activity, negative = inhibition” value was 4.66% [at 12.8 µM].
In the case of `NS(=O)(=O)c1cc(-c2nn[nH]n2)c(NCc2cccs2)cc1Cl`, the “activity, negative = inhibition” value is -4.85%.
For `Cn1c(=O)c2c(ncn2CCO)n(C)c1=O`, the “activity, negative = inhibition” value was 1.07%.
On the same count and under the same terms, the same measure for `Nc1ncnc2c1ncn2[C@@H]1O[C@H](COP(=O)(O)O)[C@@H](O)[C@H]1O`: -1.25%; for `COc1ccc(C(=O)N2CCN(CC(=O)N3CCOCC3)CC2)cc1`: -1.16%.
For the compound `C[C@@H]1O[C@@H](OC[C@H]2O[C@@H](Oc3c(-c4ccc(O)c(O)c4)oc4cc(O)cc(O)c4c3=O)[C@H](O)[C@@H](O)[C@@H]2O)[C@H](O)[C@H](O)[C@H]1O`, the “activity, negative = inhibition” value was 2.51%.
Same read-out and setting: the same measure for `CN1C(C)(C)CCCC1(C)C`: -3.13%; for `Cc1cccc(C(=O)O)c1O`: -6.04%; for `Cc1cc(NC(=O)C2=C(O)c3ccccc3S(=O)(=O)N2C)no1`: -1.27%.
For `NCC1CCC(C(=O)Oc2ccc(CCC(=O)O)cc2)CC1` (configuration not stated), the “activity, negative = inhibition” value is 4.91%.
Turning to `O=C(O)Cn1c(C(=O)Nc2nc(-c3ccccc3Cl)cs2)cc2ccccc21`, the “activity, negative = inhibition” value is -0.44%.
On to `CC(=O)Nc1ccc(OCCOCCOc2ccc(NC(C)=O)cc2)cc1`, for which the “activity, negative = inhibition” value is -2.25%.

A further assay relates to C2A. Described as above. The conditions noted are these: P. falciparum in erythrocytes, SYBR Green DNA, 72 h; series mostly up to 28.7 µM; activity, negative = inhibition: at the top concentration. A digest of the protocol:
as §1
On to `CNc1c2c(nn1C)CCCC2`, for which the “activity, negative = inhibition” value was 0.239%.
On to `NC(=O)CC[C@@H](N)C(=O)O`, for which the “activity, negative = inhibition” value is -5.46%.
The same measure, in the same setting: in the case of `Cc1c(C(=O)NCCO)[n+](=O)c2ccccc2n1[O-]` it was 0.0453%; in that of `CCCCOC(=O)c1ccc(N)cc1`, 2.5%.
On the same count and under the same terms, the same measure for `CCCCCCCC(=O)OCC(O)CO` (configuration not stated): -0.0984%; for `CCOc1cc(NC(C)=O)ccc1C(=O)OC`: 3.5%.
Turning to `C[C@@H](N)C(=O)O`, the “activity, negative = inhibition” value was 2.36%.
The same measure, in the same setting: the same measure for `CC(N)CCCC(C)(C)O` (configuration not stated): 1.28%.
On the same count and under the same terms, the same measure for `O=C(O)Cc1ccc(CCNS(=O)(=O)c2ccc(Cl)cc2)cc1`: -9.69%; for `COC(=O)c1cccnc1`: -3.61%.
Still for that read-out and setting: in the case of `O=C(Cn1ccnc1[N+](=O)[O-])NCCO` it was -13.3%.
In the case of `Cc1ccc(S(=O)(=O)NC(=O)NC2CCCCC2)cc1`, the “activity, negative = inhibition” value is -0.239%.
The same measure, in the same setting: in the case of `C[N+](C)(C)CC[N+]1(C)Cc2c(Cl)c(Cl)c(Cl)c(Cl)c2C1` it was -2.84%; in that of `O=C(O)CCC(=O)O`, 1.38%; in that of `NC(=O)NS(=O)(=O)c1ccc(N)cc1`, -2.61%.
In the case of `O=C(/C=C/c1ccccc1)OCc1ccccc1`, the “activity, negative = inhibition” value is 0.546%.
Same read-out and setting: in the case of `COc1cc(C(=O)NCCCCCC(=O)O)cc(OC)c1OC` it was -8.75%; in that of `O[C@@H]1CO[C@H]2[C@@H]1OC[C@@H]2O`, -3.89%; in that of `O=C(O)c1ccc(OCCCOc2ccc(C(=O)O)cc2)cc1`, -2.26%.
Turning to `CC(=O)NS(=O)(=O)c1ccc(N)cc1`, the “activity, negative = inhibition” value is 0.663%.
Same read-out and setting: in the case of `CC(=O)Nc1ccc(C(=O)O)cc1` it was -0.614%.
For the compound `CC1CCc2cc(F)cc3c(=O)c(C(=O)O)cn1c23` (configuration not stated), the “activity, negative = inhibition” value was -13.4%.
Take `CCc1cccc(CC)c1NC(=O)CN(CC(=O)O)CC(=O)O`: the “activity, negative = inhibition” value was 3.77% [at 12.8 µM].
Still for that read-out and setting: in the case of `O=c1[nH]c(=O)c2ccccc2o1` it was -6.73%.
On to `CN/C(=C\[N+](=O)[O-])NCCSCc1csc(CN(C)C)n1`, for which the “activity, negative = inhibition” value was 3.28% [at 12.8 µM].
On the same count and under the same terms, in the case of `NS(=O)(=O)c1cc(-c2nn[nH]n2)c(NCc2cccs2)cc1Cl` it was -4.17%; in that of `Cn1c(=O)c2c(ncn2CCO)n(C)c1=O`, 1.13%.
As for `Nc1ncnc2c1ncn2[C@@H]1O[C@H](COP(=O)(O)O)[C@@H](O)[C@H]1O`, the “activity, negative = inhibition” value was -2.28%.
Regarding `COc1ccc(C(=O)N2CCN(CC(=O)N3CCOCC3)CC2)cc1`, the “activity, negative = inhibition” value is -2.51%.
Same read-out and setting: the same measure for `C[C@@H]1O[C@@H](OC[C@H]2O[C@@H](Oc3c(-c4ccc(O)c(O)c4)oc4cc(O)cc(O)c4c3=O)[C@H](O)[C@@H](O)[C@@H]2O)[C@H](O)[C@H](O)[C@H]1O`: -1.05%.
`CN1C(C)(C)CCCC1(C)C`: the “activity, negative = inhibition” value was 4.77%.
On the same count and under the same terms, in the case of `Cc1cccc(C(=O)O)c1O` it was 1.24%; in that of `Cc1cc(NC(=O)C2=C(O)c3ccccc3S(=O)(=O)N2C)no1`, -4.54%; in that of `NCC1CCC(C(=O)Oc2ccc(CCC(=O)O)cc2)CC1` (configuration not stated), -3.46%.
For `O=C(O)Cn1c(C(=O)Nc2nc(-c3ccccc3Cl)cs2)cc2ccccc21`, the “activity, negative = inhibition” value was -7.87%.
As to `CC(=O)Nc1ccc(OCCOCCOc2ccc(NC(C)=O)cc2)cc1`, the “activity, negative = inhibition” value was 1.35%.
